This is a sample that favours compounds with a hit; in the whole collection about 4.1% have one here.
CSC inhib: blocks cancer stem cells | AID 2717 | inhibition, % at 7.5 µM | cancer stem cell-like cells viability, luminescence | 300,000 tested, 1.1% active; in the data active = inhibition above about 75%; inconclusive = no clear call, values can overlap the other calls; tested in HMLE shEcad cells
Beta apoptosis: blocks beta cell apoptosis. INS-1E cytokine-induced death, ATP luminescence, 48 h; percent of positive-control rescue, neutral wells zero. protection from apoptosis, % (no concentration beside the values). 300,000 tested, 0.8% active. AID 435005;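 active = Every replicate reaches about 75%, or at least half do and their mean reaches it too, limit read from the data; inconclusive = At least half of replicates reach the limit but their mean does not; inactive = Under half of replicates reach the limit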;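 also: higher means more ATP so stronger rescue from cytokine killing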
A1 inh: inhibitors of the anti-apoptotic protein A1, read as caspase activation; 330,000 tested, 0.066% active; caspase activation, % (test concentration not listed); MEF A1-2A-BIM cells, Caspase-Glo 3/7 luminescence, 3 h; percent of clofoctol response, vehicle zero; AID 2462;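 active = over half of replicate activation scores above 10%, or exactly half above 10 with the replicate mean above 10; inconclusive = replicate mean below 10 yet half the replicates above 10; inactive = over half of replicates below 10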
Mdm2 MdmX PPI: inhibitors of human Mdm2/MdmX interaction; O15151+Q00987; AID 485346; 330,000 tested, 3% active; SaOS-2 split-luciferase Mdm2/MdmX complementation, luminescence; inhibition, % at 8 µM;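 active = inhibition of at least 50% at 8 µM in the primary screen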
Target sequence (O15151 whole entry, looked up): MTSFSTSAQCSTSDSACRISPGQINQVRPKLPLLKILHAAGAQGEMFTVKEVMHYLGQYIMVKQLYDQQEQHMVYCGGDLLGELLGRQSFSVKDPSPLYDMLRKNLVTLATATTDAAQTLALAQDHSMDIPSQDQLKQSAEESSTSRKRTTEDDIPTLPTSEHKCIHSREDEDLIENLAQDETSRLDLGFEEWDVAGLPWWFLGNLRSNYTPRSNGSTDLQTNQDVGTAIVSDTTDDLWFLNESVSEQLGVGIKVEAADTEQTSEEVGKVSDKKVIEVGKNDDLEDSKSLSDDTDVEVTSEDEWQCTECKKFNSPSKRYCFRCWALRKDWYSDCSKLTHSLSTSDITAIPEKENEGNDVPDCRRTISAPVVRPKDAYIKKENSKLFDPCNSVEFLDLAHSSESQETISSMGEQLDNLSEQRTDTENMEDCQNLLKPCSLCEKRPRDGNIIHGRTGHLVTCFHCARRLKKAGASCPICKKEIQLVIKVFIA
Target sequence (Q00987 whole entry, looked up): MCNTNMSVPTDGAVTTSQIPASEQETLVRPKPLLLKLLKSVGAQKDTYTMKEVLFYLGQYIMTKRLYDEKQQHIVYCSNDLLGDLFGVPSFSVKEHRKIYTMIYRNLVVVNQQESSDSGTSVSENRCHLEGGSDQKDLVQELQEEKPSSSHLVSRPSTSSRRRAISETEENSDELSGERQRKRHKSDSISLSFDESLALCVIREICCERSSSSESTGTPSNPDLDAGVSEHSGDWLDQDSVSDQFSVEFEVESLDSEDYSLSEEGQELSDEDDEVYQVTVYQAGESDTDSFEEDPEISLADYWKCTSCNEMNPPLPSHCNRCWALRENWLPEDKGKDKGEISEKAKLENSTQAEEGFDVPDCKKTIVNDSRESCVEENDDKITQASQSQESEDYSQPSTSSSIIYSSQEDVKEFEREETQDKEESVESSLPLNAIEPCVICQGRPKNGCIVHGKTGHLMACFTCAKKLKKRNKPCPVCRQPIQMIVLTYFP
aSyn UTR inh: MLPCN primary screen, SNCA 5' untranslated region; alpha-synuclein 5'UTR reporter, inhibitor activity; inhibition, % (tested at 7.5 µM); 300,000 tested, 0.82% active; AID 1813; in the data active = inhibition above about 60%; inconclusive = no clear call, values can overlap the other calls;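 also: H4 neuroglioblastoma cells stably carrying SNCA 5'UTR luciferase fusion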
Hits are given with their value; n = inactive; u = inconclusive; x = not tested or not shown.

SMILES	CSC inhib	Beta apoptosis	A1 inh	Mdm2 MdmX PPI	aSyn UTR inh
CCOC(=O)C(C#N)(Cc1cc(OC)cc(OC)c1)Cc1cc(OC)cc(OC)c1	n	n	n	n	n
Cn1cc(/C=C/c2cc[n+](C)cc2)c2cc(Cl)ccc21	n	95	n	x	64
O=S(=O)(c1ccc(Cl)cc1)N1CCC(n2cnc3cc(C(F)(F)F)ccc32)CC1	85	n	n	n	n
CCOC(=O)N1CCN(S(=O)(=O)c2c(C)nc3sccn3c2=O)CC1	n	n	n	n	n
Cc1nc(N2CCN(C(=O)c3ccco3)CC2)c2c3c(sc2n1)CC(C)CC3 (stereo not drawn)	n	80	n	n	n
CC(=O)O[C@H]1C(=O)[C@]2(C)[C@H]([C@H](OC(=O)c3ccccc3)[C@]3(O)C[C@H](OC(=O)[C@H](O)[C@@H](NC(=O)c4ccccc4)c4ccccc4)C(C)=C1C3(C)C)[C@]1(OC(C)=O)CO[C@@H]1C[C@@H]2O	n	n	n	n	95
COc1cccc(OC)c1C(=O)Nc1sc2c(c1C(N)=O)CCN(Cc1ccccc1)C2	n	n	n	n	n
COC(=O)c1cc(C)sc1NC(=O)CSc1ncccn1	n	n	n	n	n
COc1ccc(S(=O)(=O)N2c3ccccc3OCC2CC(=O)O)cc1 (stereo not drawn)	n	n	n	n	n
O=C(COC(=O)CNC(=O)c1cccc(OC(F)F)c1)NNC(=O)c1ccccc1	x	n	n	n	x
CCCSc1nsc(NC(=O)C(c2ccccc2)c2ccccc2)n1	122	n	n	n	n
CCOc1ccc(NS(=O)(=O)c2cc3c4c(c2)C(C)C(=O)N4CCC3)cc1 (stereo not drawn)	n	n	n	n	n
CCCCc1ccc(-c2nc(-c3ccncc3)no2)cc1	x	n	n	n	91.5
CN(C)c1ccc(/C=C(/NC(=O)c2ccccc2)C(=O)N2CCCC2)cc1	x	n	n	n	n
CCOc1ccc(/C=C/C(=O)c2ccccc2)cc1OC	n	n	n	n	n
NNC(=O)c1nn(-c2ccccc2)cc1O	n	n	n	n	83.4
CC(C)Cn1c(N)c(C(=O)COC(=O)CC23CC4CC(CC(C4)C2)C3)c(=O)n(C)c1=O	n	105.2	n	n	n
CCOc1cc(/C=N/Nc2cccc(C(=O)O)c2)ccc1OC(=O)c1ccccc1	x	x	x	n	97.5
Cc1ccc(S(=O)(=O)N[C@@H](Cc2ccccc2)C(=O)N2CCC(C(=O)N[C@@H](CC(C)C)C(=O)O)CC2)cc1	n	n	n	n	n
CC[C@]12c3[nH]c4ccccc4c3CCN1C(=O)C(CC(=O)NCC13CC4CC(CC(C4)C1)C3)C[C@@H]2C(=O)N1CCN(C(=O)c2ccco2)CC1 (stereo partly drawn)	n	n	n	n	x
CC(Oc1ccc2cc(-c3ccccc3)c(=O)oc2c1)C(=O)NCC1CCC(C(=O)O)CC1 (stereo not drawn)	n	n	n	n	n
CCCC(=O)NC(c1ccc(N(C)C)cc1)c1c(O)ccc2ccccc12 (stereo not drawn)	n	n	n	n	n
Cc1cccc(Oc2sc(C(=O)c3ccccc3)c(N)c2C#N)c1C	n	n	n	n	n
CN1CCc2c(sc3c2C(=O)NC(c2cn(Cc4ccccc4)c4ccccc24)N3)C1 (stereo not drawn)	n	n	n	n	64
O=C1NN(c2ccccc2)C(=O)/C1=C/c1ccc(Sc2cccc3ccccc23)o1	79	n	n	n	n
SMILES	CSC inhib	Beta apoptosis	A1 inh	Mdm2 MdmX PPI	aSyn UTR inh
COc1cc(C(=O)Nc2ccc3nc4n(c(=O)c3c2)CCCCC4)cc(OC)c1OC	n	n	n	n	n
O=C(c1cc([N+](=O)[O-])ccc1N1CCCCC1)N1CCc2ccccc21	n	n	n	n	81
COc1cc(OC)cc(-c2cc3nc(C)c(CCC(=O)NCc4ccccc4)c(C)n3n2)c1	n	n	n	n	75.0
CC(=O)Oc1ccc(N(C(C)=O)S(=O)(=O)c2cccs2)c2ccccc12	n	92.7	n	n	n
O=C1c2cccc3cccc(c23)C(=O)N1CCN1CCN(CC(O)COCc2ccc(Cl)cc2)CC1 (stereo not drawn)	82	n	n	n	n
Cc1c(C(=O)N2CCN(Cc3ccccc3)CC2)oc2c1C(=O)CCC2	n	n	n	n	n
CCc1ccc(/C=C2\SC(=S)N(CCC(=O)Nc3cc(C)on3)C2=O)cc1	n	n	n	n	68.8
C#CCOCCOCCOCCNc1nc(N2CCN(C(=O)[C@H](CCCCN)n3cc(CN)nn3)CC2)nc(N2CCN(C(=O)[C@H](CCCN=C(N)N)n3cc(C(N)[C@H](C)CC)nn3)CC2)n1 (stereo partly drawn)	n	n	n	n	x
COc1cc(/C(C)=N/N2CCN(c3ccccc3OC)CC2)ccc1O	n	n	n	n	n
Cn1c(=O)n(C)c2cc(NC(=O)Cc3ccccc3[N+](=O)[O-])ccc21	n	n	n	n	n
CC1CCN(C(=O)N2c3ccccc3Sc3ccccc32)CC1	n	n	n	n	n
O=C(NC1CCCCC1)C(c1ccc(F)cc1)N(CCc1ccccc1)C(=O)CN1C(=O)c2ccccc2S1(=O)=O (stereo not drawn)	n	n	18	x	n
O=C(Nc1ccc2c(c1)OCO2)c1ccc(COc2ccc3c(c2)CCC3)o1	86	n	n	n	n
CCCCNC(=S)N(C)/N=C/c1ccc2c(c1)OCO2	83	n	n	n	n
NC1=C(Br)C(=O)c2ccccc2C1=O	n	102.4	n	n	65.4
CN(CC(=O)Nc1ccccc1Br)C(=O)c1cc(Cl)nc2ccccc12	x	n	n	n	x
CN(CC(=O)Nc1ccc(Cl)c(C(F)(F)F)c1)C(=O)c1ccc(N2CCOCC2)c([N+](=O)[O-])c1	n	n	n	n	n
O=C(Cc1ccccc1)NNC(=S)NC(=O)c1cccs1	n	n	n	n	75
N#CCC(=O)N/N=C/c1ccc(Cl)cc1	n	n	n	n	n
COc1cc(/C=C/c2ccc3cccc(OC)c3n2)c(OC(C)=O)c([N+](=O)[O-])c1	78.0	n	n	n	n
COc1ccc2sc(-c3ccccc3OC)c(-c3ccc(OCCN4CCOCC4)cc3)c2c1	x	x	x	n	x
NC(N)=NC(N)=Nc1ccc(SC(F)(F)F)cc1	n	116	n	n	n
COc1cc(OC)c2c(-c3ccccc3)cc(=O)oc2c1C(CC(=O)N1CCCC1)c1ccc2c(c1)OCO2 (stereo not drawn)	n	n	n	n	n
Cc1ccc(S(=O)(=O)N(C)CC(=O)N2CCCCCC2)cc1	n	n	n	n	n
O=[N+]([O-])c1ccc(-n2cnc3ccccc32)c([N+](=O)[O-])c1	n	118	n	n	n
SMILES	CSC inhib	Beta apoptosis	A1 inh	Mdm2 MdmX PPI	aSyn UTR inh
Clc1ccc(Cl)c(OCCCCN2CCNCC2)c1	96.3	n	n	n	n
CC1CC1C(=O)N1CCN(S(=O)(=O)c2cc(C(F)(F)F)cc(C(F)(F)F)c2)CC1 (stereo not drawn)	79	n	n	n	x
COc1ccc(-n2c(C)cc(C(=O)CSc3ccc(NC(C)=O)cc3)c2C)cc1	169	n	n	n	n
Cc1ccc(C(=O)OCC(=O)NNC(=O)c2cccs2)c(O)c1	n	n	u	n	n
O=c1[nH]c(C2CCN(S(=O)(=O)c3cccc([N+](=O)[O-])c3)CC2)nc2c1nnn2Cc1ccccc1	x	n	n	n	n
O=C1N/C(=N\N=C\c2ccc3ncccc3c2)SC1Cc1ccc(SC(F)F)cc1 (stereo not drawn)	n	n	n	n	n
c1csc(CNc2ncnc3ccc(-c4ccc5c(c4)OCO5)cc23)c1	n	n	n	n	x
CC[C@]12c3[nH]c4ccc(OC)cc4c3CCN1C(=O)C(CC(=O)NC/C=C(\C)CCC=C(C)C)C[C@@H]2C(=O)N1CCN(C(=O)c2ccco2)CC1 (stereo partly drawn)	x	x	x	n	x

Screening data deposited in PubChem by several laboratories.
